Screening data deposited in PubChem by National Center for Advancing Translational Sciences (NCATS).
The full list was thinned out, with hits kept by preference.
LmPK inhibitor: blocks Leishmania mexicana pyruvate kinase activity; Q27686; purified LmPK, Kinase-Glo ATP luminescence, 1 h; Potency, µM (top dose mostly 57.5 µM), without a hit: top-dose activity change, negative = inhibition, usual class: inhibitors; 290,000 compounds, 0.37% hits; AID 1721; further: potency means the concentration at half of the fitted maximal effect; on the % scale 0 is the no-effect control and ±100 the full control effect
Target sequence (Q27686 whole entry, looked up): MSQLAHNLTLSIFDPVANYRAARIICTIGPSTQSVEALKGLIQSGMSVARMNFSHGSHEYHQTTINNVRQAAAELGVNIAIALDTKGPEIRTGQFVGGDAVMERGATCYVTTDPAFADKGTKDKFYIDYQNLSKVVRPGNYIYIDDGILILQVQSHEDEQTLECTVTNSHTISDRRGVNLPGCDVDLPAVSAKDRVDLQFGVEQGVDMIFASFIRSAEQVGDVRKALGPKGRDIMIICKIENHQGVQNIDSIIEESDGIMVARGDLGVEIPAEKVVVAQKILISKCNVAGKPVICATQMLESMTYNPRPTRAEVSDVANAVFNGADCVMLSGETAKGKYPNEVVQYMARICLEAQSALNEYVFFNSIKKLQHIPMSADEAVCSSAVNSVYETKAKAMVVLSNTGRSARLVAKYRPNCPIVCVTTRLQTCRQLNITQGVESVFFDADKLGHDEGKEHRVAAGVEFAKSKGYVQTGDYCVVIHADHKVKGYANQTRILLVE
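Purified LmPK (0.1 nM) converted ADP (0.1 mM) to ATP with PEP (0.5 mM) in imidazole buffer pH 7.2 with KCl and MgCl2, 1 h at room temperature. ATP was read by Kinase-Glo luminescence; data normalized to uninhibited and no-enzyme controls.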
Cycloheximide cs: counter-screen for Shiga toxin inhibitors: cycloheximide protein synthesis inhibition; 300,000 compounds, 12% hits; cell reporter, cycloheximide protein synthesis inhibition counterscreen; AID 2314; max response, %; in the data active means max response mostly above about 13%, no sharp cut-off; inactive means mostly below about 14%; further: read at 38.3 µM for the half of the compounds with a filed dose; 0% is about no effect
Shiga inhibitor: Shiga toxin inhibition | Vero cells, Shiga toxin protein synthesis inhibition reporter | inhibition, % at 38.7 µM | 290,000 compounds, 9.2% hits | AID 2315; in the data active means inhibition mostly above about 28%, no sharp cut-off; inactive means mostly below about 43%; further: 0% is about no effect
SARS PLpro yeast: blocks SARS-CoV papain-like protease in a yeast assay; S. cerevisiae expressing SARS-CoV PLpro, growth rescue; Potency, µM (top dose mostly 32.9 µM), for the others: at the highest dose activity, positive = growth rescue, hits mostly activators; 330,000 compounds, 0.19% hits; calls by dose curve; further: potency means the concentration at half of the fitted maximal effect; 0% is about no effect; nearly all actives have a fitted effect of over 55% in size
TbPYK inhibitor: inhibitors of Trypanosoma brucei pyruvate kinase. TbPYK enzyme, Kinase-Glo Plus ATP luminescence, 45 min. Potency, µM (highest dose often 76.8 µM), for the others: at the highest dose activity, negative = inhibition, actives largely listed as inhibitors. 410,000 compounds, 0.12% hits; further: potency means the concentration at half of the fitted maximal effect; on the % scale 0 is the no-effect control and ±100 the full control effect; nearly all actives have a fitted effect of over 50% in size
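Enzyme and substrate buffer are dispensed first and compound is pin-transferred. ADP at 130 uM final then starts the reaction, which runs 45 min at room temperature. Detection reagent is added for 10 min before luminescence is imaged.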
NS1 function inh: influenza NS1 inhibition. Potency, µM (titrated, usually from 46.1 µM), for the others: at the highest dose activity, positive = more growth. 270,000 compounds, 0.4% hits; calls by dose curve; further: potency means the concentration at half of the fitted maximal effect; actives are rising curves; nearly all actives have a fitted effect of over 50% in size
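In this qHTS, NS1 from influenza A is expressed in budding yeast, where it slows growth. Cells are switched from glucose to 2% galactose medium (pH 6.0, -URA), treated with compound, and growth recovery is read at OD600.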
Starred values were filed as active, the others as inactive; i = inactive; u = inconclusive; x = no result shown; + = active, no number; [ ] = dose if it differs, or a comment. Unless noted, the call rests on the fitted dose curve; in most records, active means well fitted curve in the direction sought with a large enough effect; inconclusive means small, poorly fitted or top-dose-only effect, or another doubt; inactive means no such curve, though single readings can be large; an effect the other way counts as inactive or inconclusive.

SMILES	LmPK inhibitor	Cycloheximide cs	Shiga inhibitor	SARS PLpro yeast	TbPYK inhibitor	NS1 function inh
Cc1cc(=O)[nH]c(N/N=C/c2ccc(N(C)C)cc2)n1	-15%	24*	50*	1%	-4%	-9%
Cc1ccc(Nc2nc(N)nc(CSc3ncccn3)n2)cc1	-5%	29*	68*	4%	-5%	-9%
O=C(CSCc1ccccc1Cl)N1CCN(c2ccc(Cl)cc2)CC1	x	x	x	x	-2%	x
Oc1[nH]c2ccccc2c1N=Nc1nncc2ccccc12	u	35*	60*	-3%	-10%	-32%
COc1ccc(C(=O)N/N=C/c2ccc(OC)c(COc3ccc(F)cc3F)c2)cc1	-4%	10	-2	-2%	-7%	9%
CNC(=S)N/N=C(\C)c1ccccc1	1%	7	75	1%	-8%	2%
N=c1ccn2c(n1)OC1C(O)[C@@H](CO)O[C@H]12 (some centres undefined)	x	17	16	x	x	x
COc1ncnc2c1ncn2CCCN(C)Cc1ccco1	x	x	x	x	4%	x
C=CCOc1ccc(/C(O)=C2\C(=O)C(=O)N(CCCOC)C2c2ccc(O)c(OC)c2)cc1 (centres undefined)	-5%	-3	-7	-3%	2%	3%
CC(=O)c1ccc(OCc2cc(C(=O)NC3CCCCC3)no2)cc1	-4%	31*	76*	3%	-12%	-5%
CCOC(=O)c1cccc(NC(=O)Cc2ccc(NC(=O)N3CCCCc4ccccc43)cc2)c1	x	x	x	x	3%	x
CCc1ccc(C(=O)NC(Cc2c[nH]c3ccccc23)C(=O)OCC(=O)c2ccc(Br)cc2)cc1 (centres undefined)	x	x	x	x	7%[15.4 µM]	x
Nc1[nH]nc2c1NN(c1ccc(Cl)cc1Cl)N2	0%	48*	83*	-14%	-10%	17%
O=C1CCC(=O)N1CCc1c[nH]c2ccccc12	2%	-4	-5	-2%	-14%	-4%
CCCc1ccc(Oc2cc(Cl)nc(N)n2)cc1	1%	16*	-40	-5%	-6%	-9%
Cc1ccc(N2CCN(S(=O)(=O)c3nnc(NC(=O)c4cccc(F)c4)s3)CC2)cc1	x	x	x	x	-2%	x
O=C(CCN1CCc2ccccc21)c1ccc2c(c1)OCCO2	-21%	26*	34	0%	-8%	17%
CC(C)NC(=O)COc1ccccc1C#N	6%	-3	-6	3%	2%	x
Oc1[nH]c2ccccc2c1N=Nc1ccccc1Cl	x	x	x	x	-2%	x
O=C(NC(=S)NC1CCCCC1)c1ccccc1[N+](=O)[O-]	1%	17	11	11%	-2%	1%
CCCCC(=O)Nc1ccc2oc(-c3ccncc3)nc2c1	-8%	13*	39*	-6%	-2%	-16%
C/C(=N\NC(=O)c1cc(C)[nH]n1)c1cccs1	-23%	12	59*	-1%	0%	x
COc1ccc(C(=O)NN=C2CCCC2)cc1	-4%	+	8	-5%	6%	6%
Cc1ccccc1NC(=O)CCn1nc(-c2ccc(Cl)cc2)c2ccccc2c1=O	x	x	x	x	-1%	x
C[C@H]1CN([C@@H](C)CO)C(=O)c2cc(-c3ccccc3F)cnc2O[C@@H]1CN(C)C(=O)NC1CCCCC1	x	x	x	x	4%	x
COc1ccccc1NC(=O)CN1C(=O)C(c2ccc(F)cc2)=NC12CCCCC2	x	x	x	x	1%	x
CCN1C(=O)C(=O)c2cc(C)ccc21	x	x	x	11µM*	1%	x
Cc1ccc(-c2cc(C(=O)Nc3cc(C)on3)c3ccccc3n2)c(C)c1	0%	13	13	-25%	3%	-33%
S=c1[nH]nc([C@@H]2C[C@H]2c2ccccc2)n1-c1ccccc1	u	-3	-6	7%	4µM*	5%
